Screening data deposited in PubChem BioAssay by several laboratories.
The list is not random: actives were taken first. Their share in the collection is about 3.2%.
Mtb UGM inh – blocks M. tuberculosis UGM enzyme; AID 504406; 320,000 compounds, 0.06% hits; purified UGM, fluorescence polarization probe displacement; inhibition, % at 10 µM; in the data active = inhibition above about 10%, passing the limit was not always enough; inconclusive = no clear call, values can overlap the other calls
Target sequence (P9WIQ1 whole entry, looked up): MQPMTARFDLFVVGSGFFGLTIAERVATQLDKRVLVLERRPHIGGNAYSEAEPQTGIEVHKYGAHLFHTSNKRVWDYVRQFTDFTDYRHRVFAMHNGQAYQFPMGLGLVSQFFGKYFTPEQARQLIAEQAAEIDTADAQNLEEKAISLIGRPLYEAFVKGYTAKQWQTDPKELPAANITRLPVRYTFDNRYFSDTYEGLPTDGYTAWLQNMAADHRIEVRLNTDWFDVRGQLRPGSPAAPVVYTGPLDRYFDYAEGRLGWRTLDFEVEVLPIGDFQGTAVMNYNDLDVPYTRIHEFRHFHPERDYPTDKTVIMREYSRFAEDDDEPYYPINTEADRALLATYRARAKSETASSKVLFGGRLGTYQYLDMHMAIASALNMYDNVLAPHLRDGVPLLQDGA
Rv3671c protease – inhibits the M. tuberculosis serine protease Rv3671c | 320,000 compounds, 0.048% hits | inhibition, % at 5.96 µM; in the data active = inhibition above about 38%;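 note: extracellular domain of Rv3671c used as enzyme; 0% = enzyme with DMSO and 100% = no enzyme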
Mtb betalactam – beta-lactam sensitization of Mtb H37Rv. inhibition, % at 25 µM. M. tuberculosis H37Rv growth with meropenem, percent inhibition. AID 434955. 330,000 compounds, 0.27% hits; call rule not given here;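 note: growth measured after seven days incubation then overnight dye step; 0% = bacteria only wells and 100% = bacteria with antibiotic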
FBA Mtb inh – Mtb fructose-bisphosphate aldolase inhibition. purified M. tuberculosis FBA, fluorescence read-out. 360,000 compounds, 2.3% hits. P9WQA3. inhibition, % at 1 µM; in the data active = inhibition above about 27%;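 note: 0% = vehicle and 100% = reference inhibitor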
SSB-PriA inh – inhibitors of Klebsiella pneumoniae PriA binding to SSB C-terminal tail | AlphaScreen SSBct-PriA binding, biotinylated peptide | inhibition, % at 33 µM | 430,000 compounds, 0.6% hits; in the data active = inhibition mostly above about 37%, no sharp cut-off; inactive = mostly below about 20%;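 note: plate controls were negative control peptide for no effect and reference peptide for full effect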
GDH-TPI inh – GDH-TPI coupled enzyme inhibition counter-screen | GDH-TPI coupled enzyme counterscreen, NADH absorbance | inhibition, % at 4.8 µM | 360,000 compounds, 1.2% hits; in the data active = inhibition above about 30%;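 note: 0% = DMSO wells and 100% = wells lacking the enzyme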
Numbers without * were called inactive; i = inactive; u = inconclusive; x = no result shown; + = active, no number.

SMILES	Mtb UGM inh	Rv3671c protease	Mtb betalactam	FBA Mtb inh	SSB-PriA inh	GDH-TPI inh
NS(=O)(=O)c1ccc(CCNC(=O)c2cnc3n(c2=O)CCS3)cc1	x	x	x	x	-19.0	x
Cc1cccn2c(=O)c3cc(C(=O)NCC4CCCO4)n(Cc4ccccc4)c3nc12 (stereo not given)	x	x	x	x	-8.0	x
O=C(CNc1n[nH]c(=O)[nH]c1=O)NN=Cc1ccccc1	x	x	x	x	-4.6	x
Cc1cc2ccccn2c1C(=O)c1cc([N+](=O)[O-])cc([N+](=O)[O-])c1	-1.0	-1.5	-7.3	-5.8	49.1*	3.2
COc1ccc([C@@H](O)CNC(=O)C(=O)NCc2ccc(Cl)cc2)cc1OC	x	x	x	x	-6.0	x
COCCNC(=O)Nc1cc(OC)cc2cccnc12	x	x	x	x	53.0*	x
COCCn1c(-c2ccc(NC(C)=O)cc2)nc2c1c(=O)[nH]c(=O)n2CC(C)C	1.2	-3.8	2.8	126.1*	3.2	1.1
COc1ccccc1OCC(=O)Nc1cc(C)nn1-c1nc2c(cnn2-c2cccc(C)c2C)c(=O)[nH]1	x	x	x	x	42.0*	x
N#Cc1c(NC(=O)CSc2nnc(-c3ccccc3)o2)sc2c1CCCC2	-1.4	-7.1	22.0	0.9	5.0	30.9*
COc1ccc(NC(=O)CSc2nccn2Cc2ccccc2)cc1	-2.1	-6.8	-6.3	1.6	45.6*	5.6
O=C(Nc1ccc2sccc2c1)C1COc2ccccc2O1 (stereo not given)	x	x	x	x	-39.0	x
O=C(NCC1CCN(C(=O)c2ccoc2)CC1)c1cnccn1	x	x	x	x	-11.0	x
COc1c2c(cc3oc(=O)c4c5ccc(O)cc5oc4c13)OC(C)(C)CC2	-1.6	-5.1	-8.3	14.2	-14.7	9.7
CCN1CCN(c2oc(/C=C/c3ccccc3)nc2C#N)CC1	0.7	2.2	0.7	192.3*	-12.7	48.3*
Cc1cc2ccccn2c1C(=O)c1ccc(NN)c([N+](=O)[O-])c1	2.9	2.5	18.0	1.7	46.8*	4.2
CCN1CCCC1CNC(=O)c1ccc2c(c1)NC(=O)/C(=C\c1ccc(OC)c(OC)c1)S2 (stereo not given)	0.5	-12.4	20.1	-1.0	22.7	31.3*
O=C(Nc1ccc2c(c1)CN(C(=O)C1CC1)CC2)c1ccco1	x	x	x	x	-5.0	x
O=C1N/C(=N\N=C\c2ccco2)SC1Cc1ccccc1[N+](=O)[O-] (stereo not given)	0.3	4.7	20.9	-1.6	x	37.6*
CCCn1c(=NC(=O)c2ccco2)c(C(=O)OCC)cc2c(=O)n3ccccc3nc21	-1.7	-0.2	-3.6	+	-4.7	19.2
Cn1ccnc1SCC1CCN(C(=O)c2ccsc2)CC1	x	x	x	x	-6.0	x
Cn1ccnc1S(=O)(=O)C1CCN(C(=O)c2cc(-c3ccc(F)cc3)nn2C)CC1	x	x	x	x	2.0	x
O=C(NC(=S)Nn1cnnc1)c1ccccc1Cl	13.2*	4.7	1.8	-2.5	-17.2	-1.3
N#CC(/C(=N/S(=O)(=O)c1cccs1)c1ccccc1)c1nc2ccccc2[nH]1 (stereo not given)	-2.6	1.8	-1.2	-2.3	x	43.1*
CC1(C)CC(=O)C2=C(C1)NC1=C(C(=O)c3ccccc31)C2c1ccc(O)cc1 (stereo not given)	1.3	12.0	-3.3	-5.0	49.5*	4.9
Cn1c(=O)c2c(nc(N/N=C/c3cccnc3)n2Cc2ccccc2)n(C)c1=O	0.4	-0.8	-2.3	0.8	i	31.0*
SMILES	Mtb UGM inh	Rv3671c protease	Mtb betalactam	FBA Mtb inh	SSB-PriA inh	GDH-TPI inh
COc1ccc(CCNc2oc(-c3cccc4ccccc34)nc2P(=O)(OC)OC)cc1OC	-0.6	3.0	-2.7	188.2*	-0.1	16.3
COc1ccc(N2C(=O)c3ccccc3NC2c2cccnc2)cc1 (stereo not given)	1.0	2.8	-6.1	3.8	-6.4	-1.0
CCOc1ccccc1N1CCN(Cc2cccc(OC)c2OC)CC1	-0.5	2.3	-3.4	-3.0	-5.9	10.1
COc1ccc(/C=C/C(=O)NC(=S)NNC(=O)c2cnccn2)cc1	-0.2	3.0	5.2	1.5	-7.0	3.4
CCc1cc2c(=O)c(-c3nc4ccccc4n3C)coc2c(CN2CCCC(C)C2)c1O (stereo not given)	-1.3	-11.1	u	11.4	-2.8	34.0*
Cc1cc2ncc(CCCNC(=O)CCSc3ccccc3)cn2n1	x	x	x	x	-27.0	x
CCOC(=O)c1cc2c(=O)n3cccc(C)c3nc2n(Cc2ccco2)c1=NC(=O)c1ccccc1	1.4	-8.3	-0.8	+	5.5	9.5
COc1ccc(C)cc1C(=O)CN1C(=O)c2ccccc2OC(C)C1=O (stereo not given)	x	x	x	x	6.0	x
COc1cc(C=NNC(=O)c2cccc(S(=O)(=O)N3CCCC3)c2)cc(OC)c1O	x	x	x	x	5.5	x
COc1cc2c(cc1OC)C(c1ccc(-c3ccc(Cl)cc3Cl)o1)=NCC2	-1.8	-10.4	10.9	1.9	-7.1	31.8*
COc1ccc(C(=O)Nc2ccc(CC(=O)N3CCOCC3)cc2)cc1F	x	x	x	x	-6.0	x
Cn1cc(/C=C(\NC(=O)c2ccccc2Cl)C(=O)NCCCN2CCOCC2)c2ccccc21	1.4	-6.1	-3.8	0.4	0.0	34.0*
COc1ccc(-c2cc3c(=O)n(CC(=O)Nc4cccc(Cl)c4)nc(C)n3n2)cc1	-1.6	2.6	2.0	1.5	44.3*	-9.6
O=C(COc1ccc(Cl)cc1)NCC(c1ccco1)N1CCc2ccccc2C1 (stereo not given)	x	x	x	x	-26.0	x
COc1ccc(-c2nc(CNC(=O)CCc3ccc(=O)n(C)n3)cs2)cc1	x	x	x	x	-6.0	x
COc1ccc(OC)c(/C=C2\Oc3cc(OCC(=O)N4CC(O)C[C@H]4C(=O)O)ccc3C2=O)c1 (stereo not given in full)	-2.0	-4.4	-7.7	-6.4	-4.4	40.2*
CCCOC(=O)C1=C(C)NC2=C(C(=O)CC(C)(C)C2)C1c1ccc(N(C)C)cc1 (stereo not given)	2.1	5.3	0.9	1.8	7.0	12.3
NS(=O)(=O)c1ccc(CCNC(=O)C(=O)NCC2OCCN2C(=O)c2ccc3c(c2)OCO3)cc1 (stereo not given)	0.3	-10.1	4.3	1.5	-2.0	9.3
O=C(O)COc1c(-c2ccc(Cl)cc2)oc2ccccc2c1=O	2.1	-9.0	71.3	7.3	-12.6	8.0
CCOc1cc(CNc2ccc(CNc3ncn[nH]3)cc2)ccc1OCc1ccccc1	0.4	2.0	0.4	-2.1	43.0*	7.4
COc1ccccc1-n1cnc2cc(NS(=O)(=O)c3ccc(Br)cc3)ccc21	2.3	-24.1	4.5	-0.8	41.4*	0.3
c1ccc(-c2oc3ncnc(N4CCCC4)c3c2-c2ccccc2)cc1	x	x	x	x	8.0	x
CC(=O)Cc1nsc(NC(=O)c2oc(-c3ccccc3Cl)cc2C)n1	-1.5	-28.2	2.5	5.5	3.7	56.2*
CC(=O)N1CCc2ccc(NS(=O)(=O)c3ccc4c(c3)OCCO4)cc21	x	x	x	x	-12.0	x
O=C(CN1CCN(C2CCCCC2)CC1)Nc1cccc2ccccc12	-0.7	4.5	-9.3	1.6	-5.8	31.7*
Cc1cc(OCC(=O)NCc2ccncc2)c2c(C)c(C)c(=O)oc2c1	-2.4	-1.8	0.8	24.3	-14.0	2.7
COc1ccc(-c2oc3ccc(-c4ccc(OC)nc4)cc3c2C#CC2(O)CCCCC2)cc1	0.1	-56.5	96.3	7.5	1.5	31.5*
O=C1NC(=O)C(=Cc2ccco2)S1	x	x	x	0.6	x	38.4*
